Experimental data from PubChem BioAssay (NCI).
This is part of a sample that, as a whole, favours compounds with a hit. Of some 83,000 tested, about 20% had one in any assay.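 In brief: 96-well plates, 48 h treatment, single concentration, percent growth endpoint.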 A number with no mark means an inactive call. Active and inactive are the calls of the source. How the source made its calls: active means growth percent below 10; inactive means the rest.

Tested on: A498 renal
Experiment: NCI-60 one-dose screen, 48 h (100 = growth as untreated, 0 = no growth, -100 = all killed)
Conditions: 10 µM unless noted

SMILES	growth
COc1cc2c(c(OC)c1OC)C(=O)CC(c1cccc(C(=O)Nc3cccc(Br)c3)c1)O2 (stereo not given)	76%
CCC(C)CC(N)O (stereo not given)	109%
S=C(N/N=C/c1cc(Cl)cc(Cl)c1)NC12CC3CC(CC(C3)C1)C2	57.1%
O=CN/N=C/c1ccc(Cl)c([N+](=O)[O-])c1	56%
CNc1ccc(Nc2ccc(S(=O)(=O)O)cc2)c2c1C(=O)c1ccccc1C2=O	113%
O=C(/C=C1\C(=O)N(Cc2ccccc2)c2ccccc21)c1ccc(OCCN2CCCCC2)cc1	68.4%
O=C(Nc1ccc(Cl)c(Cl)c1)O/N=C\c1c(Cl)ccc([N+](=O)[O-])c1Cl	46%
C/C(=C\c1ccc2ccccc2c1)[N+](=O)[O-]	103%
CCCCCCCCC1OC1CCCCCCCC(=O)O (stereo not given)	102%
CN1NC(c2ccccc2)NN(C)C1=O	119%
COc1cc2cc3cc4cc(OC)c(OC)cc4c(C)[n+]3cc2cc1OC (tested in a mixture with another compound)	93.6%
CC(=O)OC1/C=C\CC/C=C\C1 (stereo not given)	86.9%
O=C(/C=C\c1ccc(NCc2ccc(C(=O)O)cc2)cc1)CCl	55.6%
CCCCCCC(C)N(CC(C)(C)O)C(=O)c1ccc([N+](=O)[O-])cc1 (stereo not given)	101%
COc1ccc(/C=N/c2cc(C(C)(C)C)nn2-c2ccccc2)cc1	103%
COc1ccc(/C=C2\SC(=O)N(Cc3cc(=O)oc4ccc(OC)cc34)C2=O)cc1	93.5%
CNCCCNCCCCNCCCN1C(=O)c2ccc3c4c(ccc(c24)C1=O)C(=O)N(CCCNCc1ccccc1OC)C3=O	45.1%
CC(O)CN(CC(C)O)N(CC(C)O)CC(C)O (stereo not given)	104%
COc1ccc(/C=C2\CCCC3=C2N=C2SC=NN2C3c2ccc(OC)c(OC)c2)cc1OC (stereo not given)	42.8%
COc1ccc(CN2C(=O)/C(=C\C(=O)c3ccc(OCCN4CCCCC4)cc3)c3ccccc32)cc1	88.4%
CCN(CC)CCCNc1c2ccc(Cl)cc2nc2ccc(OC)cc12	-62.2% (active)
O=C1C=C(OCC=C(C(F)(F)F)C(F)(F)F)c2ccccc2C1=O	80.9%
Cc1ccc(S(=O)(=O)N/N=C2\CC3CCC2C3)cc1 (stereo not given)	97.7%
O=C(O)CS(=O)c1ccc(Cl)cc1 (stereo not given)	91.9%
CCN(CC)CCCC(C)Nc1c(C)cnc2cc(Cl)c(C)cc12 (stereo not given)	83.2%
Oc1ccc([S+](c2ccc(O)cc2)c2ccc(O)cc2)cc1	71.3%
CC(=O)Nc1ccc(C(=O)/C=C/c2ccc(N(C)C)cc2)cc1	104%
CC(=O)c1ccc2c(c1)c1ccccc1n2C	-85.3% (active)
CC1(C)NC(=S)NC1=O	88.3%

Tested on: CCRF-CEM leukemia
Experiment: as above
Conditions: 10 µM

SMILES	growth
COc1cc2c(c(OC)c1OC)C(=O)CC(c1cccc(C(=O)Nc3cccc(Br)c3)c1)O2 (stereo not given)	45%
CCC(C)CC(N)O (stereo not given)	115%
S=C(N/N=C/c1cc(Cl)cc(Cl)c1)NC12CC3CC(CC(C3)C1)C2	50.8%
CCCNC(=O)Oc1ccc(/C(=C(/CC)Cc2ccccc2)c2ccc(OCCN(CC)CC)cc2)cc1	57.7%
O=CN/N=C/c1ccc(Cl)c([N+](=O)[O-])c1	15.3%
CNc1ccc(Nc2ccc(S(=O)(=O)O)cc2)c2c1C(=O)c1ccccc1C2=O	89.2%
O=C(/C=C1\C(=O)N(Cc2ccccc2)c2ccccc21)c1ccc(OCCN2CCCCC2)cc1	1.17% (active)
Cc1ccc(C(=O)NN)cc1	99.5%
CC1Cc2cc(F)ccc2-n2cccc21 (stereo not given)	111%
CCCCCCCCCCN1CC2CCCCC2C1 (stereo not given)	46.1%
O=C(Nc1ccc(Cl)c(Cl)c1)O/N=C\c1c(Cl)ccc([N+](=O)[O-])c1Cl	-19.3% (active)
C/C(=C\c1ccc2ccccc2c1)[N+](=O)[O-]	-25.4% (active)
CCCCCCCCC1OC1CCCCCCCC(=O)O (stereo not given)	93%
Cc1sc(NC(=O)c2ccc(C(C)(C)C)cc2)c(C(=O)O)c1C	48.7%
COc1cc2cc3cc4cc(OC)c(OC)cc4c(C)[n+]3cc2cc1OC (tested in a mixture with another compound)	51.8%
CC(C)(C)C(=O)OCOP(=O)(OCOC(=O)C(C)(C)C)C1CC(O)N(O)C1=O (stereo not given)	4.09% (active)
CC(=O)OC1/C=C\CC/C=C\C1 (stereo not given)	103%
O=C(/C=C\c1ccc(NCc2ccc(C(=O)O)cc2)cc1)CCl	-8.72% (active)

SMILES	growth
CCCCCCC(C)N(CC(C)(C)O)C(=O)c1ccc([N+](=O)[O-])cc1 (stereo not given)	74.8%
COc1ccc(/C=C2\SC(=O)N(Cc3cc(=O)oc4ccc(OC)cc34)C2=O)cc1	77.2%
CNCCCNCCCCNCCCN1C(=O)c2ccc3c4c(ccc(c24)C1=O)C(=O)N(CCCNCc1ccccc1OC)C3=O	45.8%
COc1ccc(/C=C2\CCCC3=C2N=C2SC=NN2C3c2ccc(OC)c(OC)c2)cc1OC (stereo not given)	7.48% (active)
COc1ccc(CN2C(=O)/C(=C\C(=O)c3ccc(OCCN4CCCCC4)cc3)c3ccccc32)cc1	8.94% (active)
CCN(CC)CCCNc1c2ccc(Cl)cc2nc2ccc(OC)cc12	-10.1% (active)
O=C1C=C(OCC=C(C(F)(F)F)C(F)(F)F)c2ccccc2C1=O	-33.9% (active)
Cc1ccc(S(=O)(=O)N/N=C2\CC3CCC2C3)cc1 (stereo not given)	100%
O=C(O)CS(=O)c1ccc(Cl)cc1 (stereo not given)	98.5%
CCN(CC)CCCC(C)Nc1c(C)cnc2cc(Cl)c(C)cc12 (stereo not given)	62.2%
Oc1ccc([S+](c2ccc(O)cc2)c2ccc(O)cc2)cc1	100%
CC(C)CSc1nc(-c2ccc(F)cc2)c(C#N)c(N2CCCCC2)n1	94.4%
CC(=O)Nc1ccc(C(=O)/C=C/c2ccc(N(C)C)cc2)cc1	101%
CCCCCN1CCN(C(CC(=O)c2ccccc2)C(=O)c2ccccc2)CC1 (stereo not given)	-14.7% (active)
CCCCCC(=C/c1ccccc1)/C=N/N=C(N)N	15.7%
CC(=O)c1ccc2c(c1)c1ccccc1n2C	70.6%
CC1(C)NC(=S)NC1=O	88.2%
CC(=O)OCC(=O)[C@@]1(O)[C@H](C)C[C@H]2[C@@H]3C=C(C)C4=Cc5c(cnn5-c5ccc(F)cc5)C[C@]4(C)[C@H]3[C@@H](O)C[C@@]21C	6.74% (active)
